Assay results published in the supplement of paper PMC6555819.

Legend:
Assay in all cases: PBM binding z-score (relative to random genomic background probes); higher = stronger binding; sequences stand for … in GC…GCGATTGACAGCGTAGAATGAAGG
[1] = tested on: RARb homodimer (NR concentration 270 nM)
Outline: (§1)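 The probes on custom Agilent 4×180K protein-binding microarrays were double-stranded, with 34-nt variable regions bearing direct-repeat seeds, single-nucleotide variants, half-site ablations and random human genomic background sequences. Incubation lasted 1 h with ligand-free nuclear receptor dimers in PBS pH 7.4, 2% milk, 0.02% Triton X-100, 1 mM DTT, 0.2 mg/mL BSA and 0.4 mg/ml salmon testes DNA. Antibodies against each partner (one per run) detected bound dimers, and fluorescence scans were regression-normalized. Binding z-scores take the random background probes as reference.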

[2] = tested on: RARg:RXRa (NR concentration 270 nM, RXRa partner concentration 90 nM)
Outline: as §1

[3] = tested on: RARg homodimer (NR concentration 270 nM)
Outline: as §1

[4] = tested on: RXRa DBDmut IVT, anti-RXR (DBD mutation: RXRa K156A/R161A, NR concentration 90 nM)
Outline: as §1

[5] = tested on: RXRa homodimer (NR concentration 180 nM)
Outline: as §1

[6] = tested on: THRa:RXRa (NR concentration 90 nM, RXRa partner concentration 90 nM)
Outline: as §1

[7] = tested on: THRa homodimer (NR concentration 90 nM)
Outline: as §1

[8] = tested on: VDR homodimer (NR concentration 270 nM)
Outline: as §1

Row | Sequence | PBM binding z-score [1] | PBM binding z-score [2] | PBM binding z-score [3] | PBM binding z-score [4] | PBM binding z-score [5] | PBM binding z-score [6] | PBM binding z-score [7] | PBM binding z-score [8]
1 | GATACAGGGTCAGCGAGAGGCCAGAGTATGGAAA | 3.12 | 6.57 | 4.48 | 1.31 | 4.6 | 3.3 | 0.369 | 0.864
2 | TCTCGGAGGACACGAAGGTCAGAGCGTTCCAGAG | 3.79 | 3.32 | 3.84 | 0.548 | 1.94 | 2.99 | 0.835 | 1.2
3 | ACTAGCAGGCCAACGGTCACTCAAGATTAGTCCG | 1.57 | 0.906 | 1.57 | -0.139 | 0.345 | -0.135 | -0.434 | -0.593
4 | GCAACTGGGGCAAAGCAGGTTACCATAAGGTTGG | 1.27 | 0.563 | 0.56 | -0.0375 | 0.648 | 2.78 | 0.101 | -0.248
5 | CTCGAAAGGTCGTGTTCAGGTGAGTATACCAAAC | 2.87 | 4.55 | 3.44 | 2.35 | 4.3 | 4.17 | 1.16 | 1.16
6 | GGAACGAGGGCATACGAGTTGATAGCATGGCGAT | 0.493 | 1.12 | 1.65 | 2.41 | 1.02 | 2.92 | -0.328 | 2.37
7 | ATCGACAGGTCGTGAGGTGAGTATACAGAAAGGC | 1.39 | 2.07 | 1.67 | 0.0757 | 2.17 | 2.38 | 1.28 | 0.435
8 | CCGACTGGGGCATCAGGTTACCATAAGCCAGCCC | 0.867 | 0.461 | 0.586 | -0.734 | 0.214 | 0.994 | 0.484 | -0.423
9 | TAGCCTAGGTCATTCGGGCCAGTATAGTGTCGGC | 3.25 | 3.72 | 4.17 | 1.79 | 3.07 | 3.16 | 1.11 | 1.49
10 | TCTTGTAGATCAGCAGGTTGAGAAAGCTGGCCAA | -0.505 | -0.343 | -0.727 | 0.441 | 0.0477 | -0.234 | -0.41 | -0.222
11 | GTACCAAGGTGAATAAGTCGTTGATGAGTAGGCG | 0.43 | 0.827 | 0.671 | -0.0366 | 0.742 | 1.21 | 0.531 | 0.148
12 | AATACAGGGTCATCGTAAGCCAGAGTACGCACAG | 3.27 | 5.55 | 4.8 | 3.07 | 6.56 | 3.68 | 1.39 | 3.12
13 | CCTACTGGGCCGAAGGTCATTGATTCCAATGCTC | 3.08 | 2.93 | 2.53 | 0.398 | 3.01 | 1.99 | 0.19 | 1.46
14 | CTTTACGGGTCACGAGGTTATAGCACGACGAGCG | 4.15 | 6.33 | 5.71 | 2.53 | 7.44 | 3.92 | 1.66 | 2.28
15 | TCTATTAGTTGAAGGGGAACCGACGAGTCCGTTT | 0.0488 | 0.44 | 0.17 | 2.05 | 0.673 | 0.226 | 0.565 | 1.61
16 | AGGATGAGGTTATTAAGATCAGGGAATTGCGGTC | 1.49 | 1.41 | 1.1 | 1.78 | 1.9 | 2.24 | 1.47 | 1.97
17 | ATCTCTAGGCAACCAAGTTCAGTGAATGCCGAAC | 1.25 | 0.473 | 0.591 | 0.688 | 0.505 | 0.9 | -0.255 | 2.3
18 | CTTACTGGGCCAAGGTCATTGATCAGTCAAAGCA | 3.49 | 4 | 3.2 | 2.11 | 3.65 | 3.43 | 2.31 | 3.76
19 | CTGGAAAGGTCGGTTGAGGTGAGTATACGGATAA | 2.18 | 2.53 | 2.93 | 1.05 | 2.18 | 4.88 | 1.56 | 0.437
20 | TCGAGTAGGTTAGGGGCATTCATAATGGCGTCGA | 0.847 | 0.406 | 0.583 | 0.422 | 0.801 | 0.804 | 0.251 | 0.868
21 | CCTTACGGGTCCCGAGGTTATAGCACGACGAGCG | 0.515 | 0.416 | 0.388 | -1.34 | 0.999 | 1.1 | 0.132 | 0.162
22 | ATCTCTAGGTAAAAGTTCAGTGACTCCCGAGGAT | 2.46 | 2.04 | 2.16 | 0.624 | 1.75 | 1.32 | 0.142 | 1.69
23 | ATATCTAGGTAAAGTTCAGTGAAAGATCGATAGA | 2.45 | 2.04 | 2.43 | 1.6 | 1.53 | 1.33 | 0.34 | 1.78
24 | ACTATTAGTTGCCTTAGGGCAACCGATACGACGC | 0.893 | 0.429 | 0.732 | 0.351 | 0.447 | 1.46 | 0.815 | 0.176
25 | ACTTACGGTTCAACGAGGTTATAGCACGCGTATA | 1.54 | 2.25 | 1.14 | 3.49 | 3.22 | 3.06 | 0.878 | 5.32
26 | GCTGCTAGGTCAGCTTGGTCAGCTAACGGGTACG | 2.8 | 2.8 | 3.88 | 0.514 | 1.1 | 1.73 | 0.547 | -0.161
27 | AGAATGAGGTTACCGAAGATCAGGGAAACGCTTG | 0.586 | 2.27 | 1.76 | 1.5 | 2.87 | 3.05 | 0.672 | 0.193
28 | AGAACGAGGGCACGCTGAGTTGATACCAGAGTAG | 1.13 | 1.91 | 2.16 | 1.46 | 1.44 | 1.74 | 0.271 | 1.98
